Measured values: the supplement of paper PMC8773631
Several values for one entry are separate records, joined by “and”; a condition that tells them apart may be missing. Identical values can stand only once. Counter-ions that a name gives are not always drawn. ± gives the uncertainty stated by the source.

test system: NCC-MFS5-C1; assay: cell viability relative to DMSO control; higher = less growth inhibition; conditions: 10 µM; treatment time: 3 days
Description: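 NCC-MFS5-C1 myxofibrosarcoma cells (1x10^4 per well, 384-well) were treated on day 2 with 10 µM of each drug. On day 5, viability was read by CCK-8 absorbance at 450 nm and normalised to the DMSO control (%), n = 2.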

Structure (SMILES)	cell viability
CC[C@@H]1/C=C(\C)C[C@H](C)C[C@H](OC)[C@H]2O[C@@](O)(C(=O)C(=O)N3CCCC[C@H]3C(=O)O[C@H](/C(C)=C/[C@@H]3CC[C@H](Cl)[C@H](OC)C3)[C@H](C)[C@@H](O)CC1=O)[C@H](C)C[C@@H]2OC [Pimecrolimus]	41.3 ± 5.4%
CC/C(=C(/CC)c1ccc(O)cc1)c1ccc(O)cc1 [Diethylstilbestrol]	87.8 ± 22%
CNC(=O)c1ccc(-c2cnc3ncc(Cc4ccc5ncccc5c4)n3n2)cc1F	80.9 ± 7.9%
CN(CCOc1ccc(CC2SC(=O)NC2=O)cc1)c1ccccn1 (stereo not given) [Rosiglitazone]	88.53 ± 0.85%
Nc1nc(CC(=O)Nc2ccc(CCNC[C@H](O)c3ccccc3)cc2)cs1 [Mirabegron]	82.5 ± 4.6%
Cc1ccc(F)c(NC(=O)Nc2ccc(-c3cccc4[nH]nc(N)c34)cc2)c1 [Linifanib (ABT-869)]	46.3 ± 12%
CNC(=O)c1cc(Oc2ccc(NC(=O)Nc3ccc(Cl)c(C(F)(F)F)c3)cc2)ccn1 [Sorafenib]	64.2 ± 1.6%
CNNCc1ccc(C(=O)NC(C)C)cc1 [Procarbazine HCl]	94.3 ± 7.5%
CNC(=O)c1cc(Oc2ccc(NC(=O)Nc3ccc(Cl)c(C(F)(F)F)c3)c(F)c2)ccn1 [Regorafenib (BAY 73-4506)]	85.6 ± 6.8%
COc1cc(OC)cc(N(CCNC(C)C)c2ccc3ncc(-c4cnn(C)c4)nc3c2)c1 [Erdafitinib]	33.1 ± 2%
Cc1cc(Nc2ncc(Cl)c(Nc3ccccc3S(=O)(=O)C(C)C)n2)c(OC(C)C)cc1C1CCNCC1 [Ceritinib (LDK378)]	7.58 ± 6.4%
Cc1c2oc3c(C)ccc(C(=O)N[C@@H]4C(=O)N[C@H](C(C)C)C(=O)N5CCC[C@H]5C(=O)N(C)CC(=O)N(C)[C@@H](C(C)C)C(=O)O[C@@H]4C)c3nc-2c(C(=O)N[C@@H]2C(=O)N[C@H](C(C)C)C(=O)N3CCC[C@H]3C(=O)N(C)CC(=O)N(C)[C@@H](C(C)C)C(=O)O[C@@H]2C)c(N)c1=O [Actinomycin D]	40.2 ± 2.1%
COc1cc([C@@H]2c3cc4c(cc3[C@@H](O[C@@H]3O[C@@H]5CO[C@@H](c6cccs6)O[C@H]5[C@H](O)[C@H]3O)[C@H]3COC(=O)[C@H]23)OCO4)cc(OC)c1O [Teniposide]	76.7 ± 4.4%
COc1ccc(C2=N[C@@H](c3ccc(Cl)cc3)[C@@H](c3ccc(Cl)cc3)N2C(=O)N2CCNC(=O)C2)c(OC(C)C)c1 [Nutlin-3]	88.6 ± 1.8%
O=C(O)CCCN1CCC(O[C@@H](c2ccc(Cl)cc2)c2ccccn2)CC1 [Bepotastine Besilate]	78.7 ± 2.6%
Cc1[nH]c(/C=C2\C(=O)Nc3ccccc32)c(C)c1CCC(=O)O [Orantinib (TSU-68, SU6668)]	80.2 ± 1.5%
C=CC(=O)Nc1cccc(Nc2nc(Nc3ccc(N4CCN(C(C)=O)CC4)cc3OC)ncc2C(F)(F)F)c1 [Rociletinib (CO-1686, AVL-301)]	54.97 ± 0.41%
CN(C)C/C=C/C(=O)Nc1cc2c(Nc3ccc(F)c(Cl)c3)ncnc2cc1O[C@H]1CCOC1 [Afatinib (BIBW2992)]	9.65 ± 4.3%
Cc1ccc(NC(=O)c2ccc(CN3CC[C@H](N(C)C)C3)c(C(F)(F)F)c2)cc1Nc1nccc(-c2cncnc2)n1 [Bafetinib (INNO-406)]	2.79 ± 1.9%
CC(C)(C#N)c1cc(Cn2cncn2)cc(C(C)(C)C#N)c1 [Anastrozole]	83.5 ± 5.1%

Structure (SMILES)	cell viability
Cc1ccc(Nc2nccc(N(C)c3ccc4c(C)n(C)nc4c3)n2)cc1S(N)(=O)=O	61 ± 11%
O=C(c1cc(Cc2n[nH]c(=O)c3ccccc23)ccc1F)N1CCN(C(=O)C2CC2)CC1	78 ± 9.1%
COc1ccc2[nH]c([S@@+]([O-])Cc3ncc(C)c(OC)c3C)nc2c1 [Esomeprazole Sodium]	74.6 ± 1.4%
O=C1NC(=O)[C@@H](c2cn3c4c(cccc24)CCC3)[C@@H]1c1c[nH]c2ccccc12 [Tivantinib (ARQ 197)]	48.3 ± 1.5%
CC(C)(OCc1nn(Cc2ccccc2)c2ccccc12)C(=O)O [Bindarit]	85.93 ± 0.83%
O=S(=O)(O)CCS [Mesna]	76.99 ± 0.32%
O=C(O)C1(C(=O)O)CCC1.[NH2-].[NH2-].[Pt+2] [Carboplatin]	83.7 ± 2.2%
NC(=O)NO [Hydroxyurea]	71.3 ± 11%
CCCCC1C(=O)N(c2ccccc2)N(c2ccccc2)C1=O [Phenylbutazone]	72.5 ± 5.7%
Nc1nc2n[nH]nc2c(=O)[nH]1 [Azaguanine-8]	85.2 ± 7%
C=C1c2cccc(O)c2C(O)=C2C(=O)[C@]3(O)C(O)=C(C(N)=O)C(=O)[C@@H](N(C)C)[C@@H]3[C@@H](O)[C@H]12 [Methacycline HCl]	92.3 ± 5.3%
C#Cc1cccc(Nc2ncnc3cc(OCCOC)c(OCCO)cc23)c1	92.2 ± 1.8%
N#Cc1ccc(C(c2ccc(C#N)cc2)n2cncn2)cc1 [Letrozole]	92.3 ± 6.4%
C=CC[C@@H]1/C=C(\C)C[C@H](C)C[C@H](OC)[C@H]2O[C@@](O)(C(=O)C(=O)N3CCCC[C@H]3C(=O)O[C@H](/C(C)=C/[C@@H]3CC[C@@H](O)[C@H](OC)C3)[C@H](C)[C@@H](O)CC1=O)[C@H](C)C[C@@H]2OC [Tacrolimus (FK506)]	93.7 ± 7.5%
COc1c2occc2cc2ccc(=O)oc12 [Methoxsalen]	116 ± 22%
CCN1CCN(Cc2ccc(Nc3ncc(F)c(-c4cc(F)c5nc(C)n(C(C)C)c5c4)n3)nc2)CC1 [Abemaciclib mesylate]	84.2 ± 9%
CC(=O)OCC(=O)[C@@]1(O)CC[C@H]2[C@@H]3CCC4=CC(=O)CC[C@]4(C)[C@H]3C(=O)C[C@@]21C [Cortisone acetate]	90.9 ± 9.9%
NCC(=O)CCC(=O)O [5-Aminolevulinic acid HCl]	85.7 ± 2.2%
COc1cccc2c1C(=O)c1c(O)c3c(c(O)c1C2=O)C[C@@](O)(C(=O)CO)C[C@@H]3O[C@H]1C[C@H](N)[C@@H](O)[C@H](C)O1 [Epirubicin HCl]	45.5 ± 1%
CC(=O)c1c(C)c2cnc(Nc3ccc(N4CCNCC4)cn3)nc2n(C2CCCC2)c1=O	50.3% and 42.8%
